# In PubChem BioAssay (NCI):
# Where “and” joins values, the source holds several entries; their conditions need not be identical. Equal entries are not always repeated. About 83,000 compounds went through this panel and 20% of them were active in at least one assay; those are over-represented in the sample as a whole.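 Single-concentration screen, 48 h exposure, 96-well plates. Endpoint: percent growth. Below 10 = active.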 Calls of active or inactive are those of the source.
# Tested on: MDA-MB-468 breast
# Assay: NCI-60 one-dose screen, 48 h (100 = growth as untreated, 0 = no growth, -100 = all killed)
# Conditions: 10 µM unless noted
row,Compound,growth
1,C[CH2][Hg][S]c1ccccc1C(=O)O,-86.6% (active)
2,CN1CC2CCC(C1)C2=O,106% (inactive)
3,O=C(NCCNC(=O)c1ccc([As](O)O)cc1)c1ccc([As](O)O)cc1,82.2% (inactive)
4,OC1CCCCC1N1CCC(c2ccccc2)CC1 (stereo not given),116% (inactive)
5,N/C(=N/N=C/c1ccncc1)N[N+](=O)[O-],110% (inactive)
6,[Cl][Hg][c]1ccc2ccccc2c1,-83.2% (active)
7,CCOc1cc(C=C(C#N)C#N)cc(Br)c1O,119% (inactive)
8,COC(=O)[C@@H](C)C[C@H](Cc1ccc2ccccc2c1)NC(=O)c1csc([C@@H](C[C@H](C(C)C)N(C)C(=O)[C@@H](NC(=O)[C@H]2CCCCN2C)C(C)C)OC(C)=O)n1,67% (inactive)
9,CCOC(=O)CCN(C)C1=Nc2ccc(Cl)cc2C(c2ccccc2)=[N+]([O-])C1,93.7% (inactive)
10,NC(=O)c1cc([N+](=O)[O-])c(Cl)c([N+](=O)[O-])c1Cl,-84.9% (active)
11,Oc1ccccc1-c1ccccc1,105% (inactive) and 103% (inactive)
12,Oc1cc(N2CC2)c(O)cc1N1CC1,-62.7% (active)
13,COC(=O)C1CC2c3ccccc3C1c1ccccc12 (stereo not given),93.1% (inactive)
14,N#[N+]c1cnc([O-])[nH]c1=O,88.4% (inactive)
15,CO[C@H]1[C@H](O[C@@H]2C[C@@H]3C/C=C/C(=O)O[C@@H](CO)C[C@H](O)[C@@H]4C[C@H](C)[C@H](C/C=C\C=C\[C@H](C)C[C@H](C2)O3)O4)O[C@@H](C)[C@H](O)[C@H]1O,-4.8% (active)
16,O=C([O][Hg][c]1ccccc1)c1ccccc1,-67.2% (active)
17,COc1cc([C@@H]2c3cc4c(cc3[C@H](OC(C)=O)[C@H]3COC(=O)[C@H]23)OCO4)cc(OC)c1OC,44.6% (inactive)
18,CCC1CCC(=O)O1 (stereo not given),99.3% (inactive) and 109% (inactive)
19,Nc1nc(N)c(-c2ccc(Cl)c(Cl)c2)c(/C=C/c2ccc(S(=O)(=O)F)cc2)n1,103% (inactive)
20,S=P(SP(=S)(c1ccccc1)c1ccccc1)(c1ccccc1)c1ccccc1,101% (inactive)

row,Compound,growth
1,COC(=O)[C@H](Cc1ccccc1)NC(=O)c1csc([C@@H](C[C@H](C(C)C)N(C)C(=O)[C@@H](NC(=O)[C@H]2CCCCN2C)C2CC2)OC(C)=O)n1,-3.15% (active)
2,CCCCCCCCCCCCNC(c1ccccc1)C(O)c1ccccc1 (stereo not given),48.5% (inactive)
3,COc1cc(/C=C/[N+](=O)[O-])cc(OC)c1,-61.2% (active)
4,ClC1=C(Cl)C(Cl)(C2(Cl)C(Cl)=C(Cl)C(Cl)=C2Cl)C(Cl)=C1Cl,-59.2% (active)
5,COc1cc(C=Nc2cccc(Br)c2)ccc1N(CCCl)CCCl,-18.8% (active)
6,CCCCCCCCCCCCCCCCCC1OCC(COC(=O)O[C@@H](C(=O)O[C@H]2C[C@@]3(O)[C@@H](OC(=O)c4ccccc4)[C@@H]4[C@]5(OC(C)=O)CO[C@@H]5C[C@H](O)[C@@]4(C)C(=O)[C@H](OC(C)=O)C(=C2C)C3(C)C)[C@@H](NC(=O)c2ccccc2)c2ccccc2)O1 (stereo not given in full),3.29% (active)
7,O=C1NC(=O)C(O)(C2(O)C(=O)NC(=O)NC2=O)C(=O)N1,99.8% (inactive)
8,COc1ccc(C2SCC(=O)Nc3c2c(C)nn3-c2nc3ccc(C)cc3s2)cc1O (stereo not given),23.4% (inactive)
9,O=C1NC2(CCNCC2)Nc2ccccc21,98.8% (inactive)
10,O=S(=O)(F)c1cccc(Cl)c1C[P+](c1ccccc1)(c1ccccc1)c1ccccc1,46.9% (inactive)
11,O=[N+]([O-])c1ccc(CI)cc1,75.6% (inactive)
12,CCCn1cc2c3c(cccc31)[C@H]1C[C@@H](C)CN(C)[C@@H]1C2,95.5% (inactive)
13,Clc1cc(N2CC2)nc(N2CC2)n1,9.71% (active)
14,CC1(C)N=C(N)N=C(N)N1c1ccc(OCCCNC(=O)Nc2ccc(S(=O)(=O)F)cc2)c(Cl)c1,14.6% (inactive)
15,CCCCCCCCCCCC1CCCC(C)N1 (stereo not given),73.3% (inactive)
16,ClCCN(CCCl)c1ccc(C=NCCc2c[nH]c3ccccc23)cc1,-16.7% (active)
17,CCCCN1CCCC[C@@H]1C(=O)N[C@H](C(=O)N(C)[C@H](CCc1nc(C(=O)N[C@@H](Cc2ccccc2)C[C@H](C)C(=O)OC)cs1)C(C)C)[C@@H](C)CC,-1.75% (active)
18,Cc1cc(N=Nc2ccccc2C)ccc1N,64.5% (inactive)
19,O=C(O)c1ccccc1N(CCO)CCCl,95.1% (inactive)
20,CCCCN1CCCC[C@@H]1C(=O)N[C@H](C(=O)N(C)[C@H](C[C@@H](OC(C)=O)c1nc(C(=O)NC2CCC(C(=O)OC)CC2)cs1)C(C)C)C(C)C (stereo not given in full),17.4% (inactive)
